# Screens as filed in PubChem.
# UBC9 SUMO inh – blocks human SUMOylation mediated by UBC9; P63279; HTRF SUMOylation assay, SAE1/SAE2 + UBC9, in vitro; inhibition, % at 35 µM; 0.36% of 290,000 active; AID 2006; in the data active = inhibition above about 50%, passing the limit was not always enough
# UBC13 polyUb – human UBC13 polyubiquitination inhibition | UBC13 polyubiquitin chain formation, TR-FRET | inhibition, % at 20 µM | 0.47% of 330,000 active | P61088 | AID 485273; in the data active = inhibition above about 45%, passing the limit was not always enough
# sPLA2-III inh – Blocks human group III sPLA2 activity; Q9NZ20; QFRET BODIPY PC-A2 liposome hydrolysis, fluorescence; inhibition, % at 12.2 µM; 0.56% of 370,000 active;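 active = inhibition above mean plus 3 SD of compounds lying within the high and low control bounds, cut at about 19% in these data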;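 also: 0% = median of test compound wells and 100% = no enzyme DMSO wells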
# Target sequence (Q9NZ20 whole entry, looked up): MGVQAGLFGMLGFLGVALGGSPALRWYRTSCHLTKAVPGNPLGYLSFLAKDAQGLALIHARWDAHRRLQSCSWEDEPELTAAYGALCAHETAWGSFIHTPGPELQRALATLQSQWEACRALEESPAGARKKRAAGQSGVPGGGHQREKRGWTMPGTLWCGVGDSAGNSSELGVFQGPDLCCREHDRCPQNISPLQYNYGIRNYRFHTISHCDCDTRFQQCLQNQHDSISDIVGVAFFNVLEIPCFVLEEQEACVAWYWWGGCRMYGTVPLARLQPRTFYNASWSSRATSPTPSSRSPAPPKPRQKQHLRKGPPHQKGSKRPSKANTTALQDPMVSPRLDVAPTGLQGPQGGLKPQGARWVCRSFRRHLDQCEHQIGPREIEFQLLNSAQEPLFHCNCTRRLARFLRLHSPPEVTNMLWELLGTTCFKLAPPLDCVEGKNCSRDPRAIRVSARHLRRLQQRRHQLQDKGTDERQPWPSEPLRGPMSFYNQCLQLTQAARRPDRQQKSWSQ
# NR3A LBD binder – modulators (binders) of human NR3A ligand-binding domain; 2.5% of 340,000 active; Tm shift relative to glycine control, % at 25 µM; AID 1259313; NR3A LBD differential scanning fluorimetry, Tm shift; 0% = protein alone, 100% = glycine-bound protein;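 active = melting temperature shift of at least 10% of the positive control shift, at one fixed dose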
# The depositor's hits bear a star; . = not tested or not shown. Sampled rows, rich in hits. Any-hit rate of the full collection: about 3.3%.
SMILES,UBC9 SUMO inh,UBC13 polyUb,sPLA2-III inh,NR3A LBD binder
CCOC(=O)c1c(N)sc(C(=O)Nc2ccccc2)c1C,4,2,1,27*
CSc1cccc(NC(=O)NCc2cccc(CNC(=O)Nc3cccc(SC)c3)c2)c1,28,-8,-11,16*
Cc1cccc(/C=N/n2c(-c3ccccc3)n[nH]c2=S)c1O,16,-12,3,3
C[C@@H]1OC(C2CCCCC2)N(C)[C@H]2C[C@H]3c4[nH]c5c(-c6ccc7c(c6)OCO7)cccc5c4CCN3C[C@@H]12 (some centres not stated),.,.,1,.
O=C(/C=C/c1cccc(Cl)c1)Nc1ncccn1,-4,0,3,-3
O=C1OCC2=Nc3cccc4cccc(c34)N12,.,.,14,.
OCCNCc1cc(Br)ccc1OCc1ccccc1,-3,-11,8,13*
COc1ccc(Cl)cc1C(=O)NNC(=O)c1[nH]c(C)c(C(C)=O)c1C,.,3,14,15*
CC(=O)Nc1ccc(NC(=O)C(C)OC(=O)c2ccc(S(=O)(=O)N3CCCCC3)cc2)cc1 (configuration not stated),.,-17,-7,-5
COc1ccc2nc(NC(=O)Nc3ccccc3OC)sc2c1,14,5,-1,-2
Cc1ccc(Sc2ncccc2NC(=O)c2ccccc2Cl)cc1,0,-8,5,14*
O=c1c2ccccc2oc2ccc(-c3ccc4cc[nH]c4c3)cc12,.,10,.,26*
COc1ccc(C2=NOC(C(=O)N3CCN(C(=O)c4ccco4)CC3)C2)cc1OC (configuration not stated),0,-3,8,39*
O=C(Nc1ccc(-c2nc3cc(NC(=O)c4cccs4)ccc3o2)cc1)c1cccs1,12,-5,9,57*
COc1ccc(C2=C(CN(C)C)C(c3ccccc3)c3ccccc3O2)cc1 (configuration not stated),-27,26,-6,11*
COc1cccc(NC(=O)CN2C(=O)C3(OCCCO3)c3ccccc32)c1,7,16,.,11*
C#Cc1cccc(OCC(C)CN2CCC(C(O)(c3ccccc3)c3ccccc3)CC2)c1 (configuration not stated),.,.,-14,.
CNC(=O)c1c(NC(=O)CCS(=O)(=O)c2ccc(Cl)cc2)sc2c1CCN(C(=O)OC)C2,.,-2,-5,10*
FC(F)(F)c1cccc(NC(=S)Nc2ccc(Cl)cc2Cl)c1,-11,-10,2,7
CC(=O)Nc1ccc2nc3ccccc3nc2c1,92*,-28,4,-1
NNC(=S)NCCc1ccccc1,0,2,1,1
COc1ccc(S[C@]2(C(=O)N(C)C)CC(=O)N(c3ccc(Cl)cc3)[C@@H]2c2ccc(OC)cc2)cc1,.,.,-11,.
COC(=O)[C@]12C[C@H](CC(=O)NCc3cccc4ccccc34)C(=O)N(CCc3ccc(OC)c(OC)c3)C1=C[C@H](COCc1ccccc1)O[C@@H]2C,.,.,-16,.
O=C(O)c1cc(-c2c[nH]c3ccccc23)nc2ccc3ccccc3c12,24,15,-29,11*
O=C(CN1C(=O)S/C(=C\c2ccc(Cl)cc2)C1=O)NNC(=O)c1ccccc1O,35,.,44*,-8
SMILES,UBC9 SUMO inh,UBC13 polyUb,sPLA2-III inh,NR3A LBD binder
NS(=O)(=O)c1ccc(Nc2nc(-c3ccc4ccccc4c3)cs2)cc1,16,26,-90,25*
O=C(/C=C/c1cccs1)c1ccc(NC(=O)c2cccc(Br)c2)cc1,0,-8,-2,27*
CC(=O)Nc1ccc2c(c1)C(=O)c1ccccc1C2=O,1,-17,-4,0
C[C@@H]1CN([C@H](C)CO)C(=O)c2cc(NC(=O)Nc3ccc(C(F)(F)F)cc3)ccc2O[C@H]1CN(C)C(=O)Nc1ccc(F)cc1,.,.,-30,18*
CCC(C)n1c(=O)c(C(=O)Nc2ccccc2S(N)(=O)=O)c(O)c2ccccc21 (configuration not stated),5,44,-10,-2
CC(=O)c1ccc(NC(=O)COc2ccccc2C(=O)Nc2ccc(C)cn2)cc1,-14,0,-1,2
CC(C)CN1C(=O)C[C@]2(C(=O)N(C)c3ccc(NS(=O)(=O)c4ccc(F)cc4)cc32)C1c1ccccc1 (some centres not stated),.,.,-12,.
C#CCNS(=O)(=O)c1ccc(F)cc1Br,.,.,0,0
CCNC(=O)OCCC12CC3CC(CC(C3)C1)C2,11,.,1,0
CCC[C@H]1[C@@H](NC(=O)Nc2ccc3c(c2)OCO3)CC[C@@]23CCCN2C(=O)CCC[C@@H]13,.,.,-7,.
COC(=O)[C@]12C[C@H](CC(=O)NCCc3ccccc3OC)C(=O)N(Cc3ccc4c(c3)OCO4)C1=C[C@H](C(C)C)O[C@@H]2C1CC1,.,.,1,.
CC[C@@]1(c2ccc(C)cc2)C(=O)N(C(=O)OC(C)C)N1C(=O)OC(C)C,.,.,14,.
CC1C(=O)C(C)C(c2cc(Br)ccc2O)NC1c1cc(Br)ccc1O (configuration not stated),.,.,-21,32*
CCOc1ccc(/C=N/NC(=O)c2nnn(-c3nonc3N)c2-c2cccs2)cc1,36,-3,-8,13*
C[C@H]1COc2cc(Br)ccc2S(=O)(=O)N1Cc1cn(Cc2ccc(Cl)cc2)nn1,.,.,-3,.
Cc1cc(N/N=C\c2ccccc2)nc(-c2ccccc2O)n1,19,18,-12,31*
COc1ccc(-c2nc(SCC(=O)Nc3nccs3)c(-c3ccc(Cl)cc3)[nH]2)cc1,9,-19,-15,15*
COc1ccc(/C=C2\SC(=S)N(CCCC(=O)NNC(=O)c3ccccc3O)C2=O)cc1,31,-18,16,6
CC(C)(C)c1ccc(C(=O)NCCN2CCOCC2)cc1,.,-1,11,1
C=CCc1ccccc1OCC(=O)OCCNC(=O)c1cccnc1,4,4,-2,20*
COc1ccccc1NC(=O)OCCCN1CCC2(CCC(C)CC2)C1=O (configuration not stated),.,.,-2,.
CCC1Cc2c(nc(N)c3c(N)nc(N4CCCCC4)c(C#N)c23)O1 (configuration not stated),27,13,-4,-9
Oc1ccc(/C=N/NC(=S)Nc2cccnc2)c(O)c1,-33,-28,-7,12*
Cc1ccc(NC(=O)c2ccc(CNS(=O)(=O)c3cccc(C(F)(F)F)c3)cc2)cc1,10,-16,-5,11*
CC(=O)C1=C(C)OC(N)=C(C#N)C1c1ccncc1 (configuration not stated),10,-5,-4,11*
CCN(CC)C(=O)Cn1cc(S(=O)(=O)CC(=O)NCCc2ccccc2)c2ccccc21,-2,0,0,15*
Cc1cc(Br)cc(C)c1OCC(=O)NNC(=O)c1cccs1,7,-1,-6,13*
O=[N+]([O-])c1ccc2nc(-c3ccccc3)[nH]c2c1,2,7,11,16*
